Several values for one entry are separate records, joined by “and”; a condition that tells them apart may be missing. Equal values may be shown once. Hit rate of the full screen: of about 5,500 compounds, about 2,000 (36%) were called active. Another 18% or so got no clear call; they are omitted. Rule as the data show it: active = normalized growth mostly below about 0.91 (no sharp cut-off); inconclusive = no clear call, values can overlap the other calls; inactive = mostly above about 0.92. Some of the results follow.
Assay: chemical genetic growth profiling, strain panel (AID 1159580);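 also: tested at 20 µM; growth read once vehicle control cultures reached saturation at 30 °C; 1 = growth at the plate median or of vehicle wells; lower values mean less growth of the strain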
Conditions: S. cerevisiae deletion strains, growth OD

Measured: normalized growth

O=c1c(O)c(-c2ccccc2)oc2cc(O)ccc12
inactive: locus YBR021W, strain FUR4, stronger effect = lower value 1.05 | locus YCR088W, strain abp1, stronger effect = lower value 0.937 | locus YDL005C, strain med2, stronger effect = lower value 0.941 | locus YDL185W, strain tfp1, stronger effect = lower value 0.928 | locus YDR159W, strain sac3, stronger effect = lower value 0.886 | locus YDR195W, strain ref2 1.07 | locus YEL061C, strain CIN8 (second series), stronger effect = lower value 0.915 | locus YER110C, stronger effect = lower value 0.92 | locus YGL078C, strain dbp3, stronger effect = lower value 0.948 | locus YGL227W, strain vid30, stronger effect = lower value 0.931 | locus YHR079C, strain IRE1, stronger effect = lower value 1.07 | locus YIL125W, strain kgd1, stronger effect = lower value 0.951 | locus YJR066W, strain TOR1, stronger effect = lower value 0.982
active: locus YAL021C, strain ccr4, stronger effect = lower value 0.572 | locus YAL026C, strain drs2, stronger effect = lower value 0.486 | locus YAL030W, strain snc1, stronger effect = lower value 0.66 | locus YBL061C, strain skt5, stronger effect = lower value 0.685 | locus YBR009C, strain hhf1, stronger effect = lower value 0.597 | locus YBR023C, strain chs3, stronger effect = lower value 0.518 | locus YBR171W, strain sec66, stronger effect = lower value 0.825 | locus YBR229C, strain ROT2, stronger effect = lower value 0.873 | locus YBR231C, strain swc5, stronger effect = lower value 0.572 | locus YBR279W, strain paf1, stronger effect = lower value 0.641 | locus YCL011C, strain gbp2, stronger effect = lower value 0.583 | locus YCL016C, strain dcc1, stronger effect = lower value 0.711 | locus YCL029C, strain bik1, stronger effect = lower value 0.779 | locus YCL061C, strain MRC1, stronger effect = lower value 0.799 | locus YCL069W, strain vba3, stronger effect = lower value 0.864 | locus YDL035C, strain GPR1, stronger effect = lower value 0.432 | locus YDL040C, strain nat1, stronger effect = lower value 0.847 | locus YDL074C, strain BRE1, stronger effect = lower value 0.455 | locus YDL101C, strain DUN1, stronger effect = lower value 0.697 | locus YDL192W, strain arf1, stronger effect = lower value 0.664 | locus YDR001C, strain nth1, stronger effect = lower value 0.887 | locus YDR069C, strain doa4, stronger effect = lower value 0.413 | locus YDR101C, strain arx1, stronger effect = lower value 0.903 | locus YDR137W, strain rgp1, stronger effect = lower value 0.38 | locus YDR150W, strain NUM1, stronger effect = lower value 0.707 | locus YDR162C, strain NBP2, stronger effect = lower value 0.121 | locus YDR297W, strain sur2, stronger effect = lower value 0.77 | locus YDR318W, strain mcm21, stronger effect = lower value 0.708 | locus YDR334W, strain swr1, stronger effect = lower value 0.704 | locus YDR335W, strain msn5, stronger effect = lower value 0.757 | locus YDR388W, stronger effect = lower value 0.759 | locus YDR392W, strain spt3, stronger effect = lower value 0.369 | locus YDR502C, strain sam2, stronger effect = lower value 0.751 | locus YEL003W, strain gim4, stronger effect = lower value 0.754 | locus YEL037C, strain rad23, stronger effect = lower value 0.794 | locus YEL061C, strain CIN8, stronger effect = lower value 0.705 | locus YER015W, strain faa2, stronger effect = lower value 0.454 | locus YER016W, strain bim1, stronger effect = lower value 0.766 | locus YER111C, strain swi4, stronger effect = lower value 0.873 | locus YER155C, strain BEM2 (second series), stronger effect = lower value 0.81 | locus YER155C, strain BEM2, stronger effect = lower value 0.627 | locus YER167W, strain BCK2, stronger effect = lower value 0.676 | locus YFR010W, strain ubp6, stronger effect = lower value 0.62 | locus YGL086W, strain mad1, stronger effect = lower value 0.699 | locus YGL167C, strain pmr1, stronger effect = lower value 0.882 | locus YGL173C, strain kem1, stronger effect = lower value 0.382 | locus YGL240W, strain doc1, stronger effect = lower value 0.675 | locus YGL248W, strain PDE1, stronger effect = lower value 0.506 | locus YGL253W, strain hxk2, stronger effect = lower value 0.508 | locus YGR078C, strain PAC10, stronger effect = lower value 0.586 | locus YGR135W, strain pre9, stronger effect = lower value 0.675 | locus YGR252W, strain gcn5, stronger effect = lower value 0.701 | locus YHR013C, strain ard1, stronger effect = lower value 0.439 | locus YHR027C, strain rpn1, stronger effect = lower value 0.339 | locus YHR079C, strain IRE1 (second series), stronger effect = lower value 0.913 | locus YHR094C, strain hxt1, stronger effect = lower value 0.903 | locus YHR129C, strain ARP1, stronger effect = lower value 0.564 | locus YHR142W, strain chs7, stronger effect = lower value 0.474 | locus YHR200W, strain rpn10, stronger effect = lower value 0.825 | locus YIL066C, strain RNR3, stronger effect = lower value 0.663 | locus YIL073C, strain SPO22, stronger effect = lower value 0.326 | locus YIR030C, strain dcg1, stronger effect = lower value 0.858 | locus YJL092W, strain hpr5, stronger effect = lower value 0.79 | locus YJL095W, strain BCK1 (second series), stronger effect = lower value 0.337 | locus YJL115W, strain asf1, stronger effect = lower value 0.9 | locus YJL129C, strain trk1, stronger effect = lower value 0.809 | locus YJL134W, strain LCB3, stronger effect = lower value 0.844 | locus YJL154C, strain vps35, stronger effect = lower value 0.885 | locus YJL164C, strain tpk1, stronger effect = lower value 0.432 | locus YJL166W, strain qcr8, stronger effect = lower value 0.471 | locus YJL168C, strain set2, stronger effect = lower value 0.902 | locus YJL187C, strain SWE1 (second series), stronger effect = lower value 0.5 | locus YJL187C, strain SWE1, stronger effect = lower value 0.653 | locus YJR043C, strain POL32, stronger effect = lower value 0.387 | locus YJR075W, strain HOC1, stronger effect = lower value 0.571
0.208 (active) and 1.01 (inactive): locus YJL095W, strain BCK1, stronger effect = lower value
0.434 (active) and 1.07 (inactive): locus YHR030C, strain SLT2, stronger effect = lower value
